# Reference: PubChem BioAssay (NCATS)
# Results filed as inconclusive are left out. A call without a number means that no potency is given here. Active and inactive are the calls of the source. Unless noted, calls follow the shape of the dose curve; as a rule, active = well fitted curve in the direction sought with a large enough effect; inconclusive = small, poorly fitted or top-dose-only effect, or another doubt; inactive = no such curve, though single readings can be large; an effect the other way counts as inactive or inconclusive.
# Legend:
# [1] = qHTS for differential inhibitors of proliferation of Plasmodium falciparum line Dd2 (AID 1882); conditions: Potency: Plasmodium falciparum Dd2 proliferation inhibition; also: nearly all actives have a fitted effect of over 65% in size; also: potency is read from the fitted curve at half-maximal effect
# In short: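 SYBR Green I DNA fluorescence read-out, ex 485/em 535 nm. Signals were normalized to 0.29 uM artemisinin and DMSO wells, then corrected using vehicle-only plates flanking each stack. Parasite growth ran 72 h in erythrocytes before lysis.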
# [2] = qHTS for differential inhibitors of proliferation of Plasmodium falciparum line W2 (AID 1883); conditions: Potency: Plasmodium falciparum W2 proliferation inhibition;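 also: parasites grown with compound for 72 h before lysis and staining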; also: potency is read from the fitted curve at half-maximal effect
# [3] = qHTS for differential inhibitors of proliferation of Plasmodium falciparum line HB3 (AID 1886); conditions: Potency: Plasmodium falciparum HB3 proliferation inhibition;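 also: parasites grown with compound for 72 h before SYBR Green readout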; also: potency is read from the fitted curve at half-maximal effect
# [4] = target: Ferritin light chain (Equus caballus) (UniProt P02791); test: qHTS Validation Assay for Identification of Novel General Anesthetics (AID 2323); also: series mostly up to about 77 µM
# In short: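 Normalized fluorescence response, scaled between free 1-AMA and 1-AMA/apoferritin complex, fitted to a four-parameter Hill equation for concentration-effect values. Binding mix: 10 uM horse-spleen apoferritin, 50% saturated 1-AMA in PBS; read 380/535 nm after 10 min.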
# [5] = target: ATP-dependent DNA helicase Q1 (Homo sapiens) (UniProt P46063); test: qHTS Validation Assay for Inhibitors of RecQ-Like Dna Helicase 1 (RECQ1) (AID 2353)
# In short: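 50 nM RECQ1T1 preincubated 15 min with compound in Tris pH 8.0 buffer with MgCl2, DTT, Tween-20 and 2.5 ug/ml poly(dI-dC); started with 200 nM TAMRA/BHQ-2 forked duplex and 2 mM ATP. Unwinding read as fluorescence (525/598 nm), two reads 2 h apart.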
# [6] = Cytometric Cell-Based qHTS for Inhibitors of the mTORC1 Signaling Pathway in MEF (Tsc2-/-, p53-/-) Cells (AID 2660);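 also: Tsc2 and p53 null MEFs carrying empty vector with compound for 24 h; percent of cells above a phospho-rpS6 to PI ratio cutoff in each well; series mostly up to about 38 µM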
# In short: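 Cells are plated, treated with compound for 24 hrs at 37 degree Celsius, then fixed, blocked and immunostained for phospho-rpS6 Ser235/236. Propidium iodide counterstain follows. Per-well % positive cells is derived from the PI-normalized phospho-S6 signal.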
# [7] = High Content Imaging Cell-Based qHTS for Inhibitors of the mTORC1 Signaling Pathway in MEF (Tsc2-/-, p53-/-) Cells (AID 2666);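 also: percent of cells scored positive for phospho-rpS6 Ser235/236 immunostaining by imaging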
# In short: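 Cells were plated, dosed with compound after 24 hrs, and incubated another 24 hrs at 37 degree Celsius. Fixed cells were immunostained for phospho-rpS6 Ser235/236 and counterstained, and the normalized signal was scored as % active cells against rapamycin and DMSO controls.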
# [8] = qHTS Assay for Modulators of Human Peripheral Myelin Protein 22 (PMP22) Expression/Activity (AID 1967; active = well fitted curve in the direction sought with a large enough effect in the signal ratio; the % refers to the signal ratio)
# In short: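 Engineered MSC80 cells, Pmp22-promoter green and EF-alpha red luciferase reporters; 24h compound treatment at 37 °C. Concentration-response fits on green, red and ratio signals, each overlap-corrected, with %Activity normalized to untreated wells.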
# [9] = target: RecQ-like DNA helicase BLM (Homo sapiens) (UniProt P54132); test: qHTS Validation Assay for Inhibitors of Bloom's syndrome helicase (BLM) (AID 2364)
# In short: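 Forked 20-bp duplex substrate (200 nM, TAMRA/BHQ-2) plus 2 mM ATP added after 15 min compound preincubation with 50 nM enzyme, pH 8.0, poly(dI-dC) 2.5 ug/ml. Strand separation followed by fluorescence (525/598 nm) over 2 h, normalized to enzyme-free and DMSO controls.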
# Sequence of ATP-dependent DNA helicase Q1 (Homo sapiens) (P46063 whole entry, looked up): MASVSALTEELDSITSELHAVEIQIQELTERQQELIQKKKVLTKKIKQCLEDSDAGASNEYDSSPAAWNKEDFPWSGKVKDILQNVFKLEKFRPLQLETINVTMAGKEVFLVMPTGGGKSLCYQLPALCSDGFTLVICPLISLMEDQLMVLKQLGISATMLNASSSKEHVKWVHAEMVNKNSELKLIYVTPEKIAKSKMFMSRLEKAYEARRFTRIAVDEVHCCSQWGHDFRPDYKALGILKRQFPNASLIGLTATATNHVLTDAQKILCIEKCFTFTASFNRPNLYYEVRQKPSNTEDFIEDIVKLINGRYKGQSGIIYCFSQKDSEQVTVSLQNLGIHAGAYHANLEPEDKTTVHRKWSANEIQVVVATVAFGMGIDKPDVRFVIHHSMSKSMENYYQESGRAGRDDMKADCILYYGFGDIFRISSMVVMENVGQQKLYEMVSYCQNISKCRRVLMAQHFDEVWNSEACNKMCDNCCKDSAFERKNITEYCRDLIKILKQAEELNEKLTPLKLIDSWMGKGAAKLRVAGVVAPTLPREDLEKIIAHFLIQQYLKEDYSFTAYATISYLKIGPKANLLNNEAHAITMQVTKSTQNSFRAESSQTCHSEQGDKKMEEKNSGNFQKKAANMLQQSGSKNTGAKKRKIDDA
# Sequence of Ferritin light chain (Equus caballus) (P02791 2-175 limits assumed): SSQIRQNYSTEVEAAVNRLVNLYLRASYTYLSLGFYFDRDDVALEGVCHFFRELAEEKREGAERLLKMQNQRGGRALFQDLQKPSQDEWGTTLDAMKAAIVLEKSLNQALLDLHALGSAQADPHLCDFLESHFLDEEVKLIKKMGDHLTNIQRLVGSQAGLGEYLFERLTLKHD
# Sequence of RecQ-like DNA helicase BLM (Homo sapiens) (P54132 whole entry, looked up): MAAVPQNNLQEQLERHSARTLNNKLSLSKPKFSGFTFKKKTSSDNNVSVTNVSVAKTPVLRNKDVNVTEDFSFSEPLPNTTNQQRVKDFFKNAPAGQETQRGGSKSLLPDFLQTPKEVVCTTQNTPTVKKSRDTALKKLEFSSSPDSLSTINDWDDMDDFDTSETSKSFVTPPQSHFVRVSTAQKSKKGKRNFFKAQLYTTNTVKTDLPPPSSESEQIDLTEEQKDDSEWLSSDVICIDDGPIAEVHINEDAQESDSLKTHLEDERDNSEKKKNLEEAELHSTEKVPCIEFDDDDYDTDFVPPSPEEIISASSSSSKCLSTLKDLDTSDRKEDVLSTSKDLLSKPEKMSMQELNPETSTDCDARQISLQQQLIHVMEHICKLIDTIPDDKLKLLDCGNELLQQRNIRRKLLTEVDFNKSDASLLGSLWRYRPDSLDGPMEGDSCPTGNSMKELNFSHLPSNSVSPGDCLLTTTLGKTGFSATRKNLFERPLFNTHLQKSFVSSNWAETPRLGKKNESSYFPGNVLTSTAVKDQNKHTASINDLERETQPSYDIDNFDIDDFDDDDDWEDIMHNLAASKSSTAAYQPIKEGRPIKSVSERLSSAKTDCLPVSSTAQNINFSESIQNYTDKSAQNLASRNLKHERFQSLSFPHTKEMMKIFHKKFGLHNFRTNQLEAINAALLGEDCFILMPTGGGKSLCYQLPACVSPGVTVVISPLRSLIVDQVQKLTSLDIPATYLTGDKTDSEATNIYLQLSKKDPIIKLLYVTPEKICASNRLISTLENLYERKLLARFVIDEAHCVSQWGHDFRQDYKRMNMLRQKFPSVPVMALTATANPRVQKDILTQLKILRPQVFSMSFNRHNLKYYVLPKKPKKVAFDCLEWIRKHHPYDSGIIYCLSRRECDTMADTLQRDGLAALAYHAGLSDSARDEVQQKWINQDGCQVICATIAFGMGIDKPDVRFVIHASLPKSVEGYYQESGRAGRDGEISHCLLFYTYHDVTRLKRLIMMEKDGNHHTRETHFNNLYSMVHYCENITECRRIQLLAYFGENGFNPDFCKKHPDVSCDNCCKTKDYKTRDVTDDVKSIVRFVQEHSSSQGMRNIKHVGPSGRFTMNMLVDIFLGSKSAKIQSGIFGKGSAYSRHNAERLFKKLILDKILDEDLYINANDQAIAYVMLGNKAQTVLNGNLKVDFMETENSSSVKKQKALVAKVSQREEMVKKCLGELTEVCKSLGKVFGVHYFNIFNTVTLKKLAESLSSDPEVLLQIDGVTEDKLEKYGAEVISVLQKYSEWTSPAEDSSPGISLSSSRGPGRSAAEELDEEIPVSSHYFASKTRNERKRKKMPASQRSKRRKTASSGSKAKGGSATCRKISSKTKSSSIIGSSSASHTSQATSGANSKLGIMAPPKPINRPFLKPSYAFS
Compound,Potency [1],Potency [2],Potency [3],outcome [4],Potency [5],outcome [6],Potency [7],outcome [8],Potency [9]
CC(=O)Nc1nnc(S(N)(=O)=O)s1,inactive,inactive,inactive,inactive,inactive,inactive,inactive,,
c1ccc2c(c1)CCCC2C1=NCCN1 (stereo unspecified),inactive,,inactive,inactive,inactive,inactive,inactive,inactive,
CC(C(=O)O)c1ccc(CC2CCCC2=O)cc1 (stereo unspecified),inactive,,inactive,inactive,inactive,inactive,inactive,inactive,inactive
Cc1ccc(Cl)c(Nc2ccccc2C(=O)O)c1Cl,inactive,inactive,inactive,inactive,inactive,inactive,inactive,,
NC(Cc1ccc(Cl)cc1)C(=O)O (stereo unspecified),inactive,inactive,inactive,inactive,inactive,inactive,inactive,,
O=C(O)CN(CCN(CC(=O)O)CC(=O)O)CCN(CC(=O)O)CC(=O)O,inactive,inactive,inactive,inactive,inactive,inactive,inactive,,
CCO/C([O-])=N/c1c[n+](N2CCOCC2)no1,inactive,inactive,inactive,inactive,inactive,inactive,inactive,,
C[n+]1cc2c3c(ccc2c2ccc4cc5c(cc4c21)OCO5)OCO3,6.31 µM (active),2.51 µM (active),3.16 µM (active),inactive,inactive,,inactive,,
CC1=C(C)C(=O)C(CCCCC#CCCCC#CCO)=C(C)C1=O,10 µM (active),3.55 µM (active),8.91 µM (active),,inactive,inactive,inactive,,
CCN(CC)CCOCCOC(=O)C1(c2ccccc2)CCCC1,2.24 µM (active),0.794 µM (active),,inactive,inactive,inactive,inactive,,inactive
O=C(O)CN(CCOCCOCCN(CC(=O)O)CC(=O)O)CC(=O)O,inactive,inactive,inactive,inactive,inactive,inactive,inactive,,
CC(N=C(NC#N)Nc1ccncc1)C(C)(C)C (stereo unspecified),inactive,11.2 µM (active),,inactive,inactive,inactive,inactive,,
Fc1ccc(C(c2ccc(F)cc2)N2CCN(C/C=C/c3ccccc3)CC2)cc1,12.6 µM (active),3.98 µM (active),10 µM (active),inactive,inactive,inactive,inactive,,
Cc1ccc(=O)n(-c2ccccc2)c1,inactive,inactive,inactive,inactive,inactive,inactive,inactive,,
